Assay results reported in PubChem BioAssay (NCI).
Compounds without any hit were thinned out: in the full panel of roughly 79,000, 15% have a hit. Values without a mark were called inactive. Calls of active or inactive are those of the source. No stated cut-off is given here; in the data, active means growth inhibition above about 70%; inactive means the rest.

Experiments:
[1] = NCI Yeast Anticancer Drug Screen. Data for the rad50 strain (AID 155);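 further: 0% = growth of vehicle-only cultures of the same strain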; settings: S. cerevisiae rad50 strain growth inhibition, stronger effect = higher value
Procedure, shortened: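 Readout: growth inhibition relative to vehicle-treated cultures. Compound exposure was carried out in a genetically defined yeast strain deficient in DNA damage repair.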

[2] = NCI Yeast Anticancer Drug Screen. Data for the mec2-1 strain (AID 157); settings: S. cerevisiae mec2-1 strain, stronger effect = higher value
Procedure, shortened: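 Using mec2-1 yeast: add compound, measure growth, express inhibition versus vehicle-treated cultures.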

[3] = NCI Yeast Anticancer Drug Screen. Data for the sgs1 mgt1 strain (AID 161);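 further: 0% = growth of cultures given vehicle only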; settings: S. cerevisiae sgs1 mgt1 strain, stronger effect = higher value
Procedure, shortened: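 Growth of a repair-deficient yeast mutant was monitored after compound treatment and expressed as inhibition relative to vehicle-treated cultures.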

[4] = NCI Yeast Anticancer Drug Screen. Data for the cln2 rad14 strain (AID 165);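 further: 0% = growth equal to vehicle treated cultures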; settings: S. cerevisiae cln2 rad14 strain, stronger effect = higher value
Procedure, shortened: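 Yeast strain cln2 rad14, bearing defects in cell cycle control and DNA repair, serves as the test system; values reflect growth inhibition compared with vehicle.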

[5] = NCI Yeast Anticancer Drug Screen. Data for the bub3 strain (AID 167); settings: S. cerevisiae bub3 mutant strain, stronger effect = higher value
Procedure, shortened: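 Readout: yeast growth inhibition, expressed relative to vehicle-only wells. The test organism is a mutant strain from a panel with lesions in DNA repair or checkpoint genes.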

[6] = NCI Yeast Anticancer Drug Screen. Data for the mlh1 rad18 strain (AID 175); settings: S. cerevisiae mlh1 rad18 strain growth inhibition, stronger effect = higher value
Procedure, shortened: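 Steps: expose repair-defective yeast to compound; measure growth; express inhibition against vehicle-treated controls.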

[7] = at 5.0 µM (retest, dose inferred, filed as 0.5)
[8] = at 50.0 µM (retest, dose inferred, filed as 5.0)

| SMILES | growth inhibition [1, 7] | growth inhibition [1, 8] | growth inhibition ([1]; at 50.0 µM) | growth inhibition [2, 7] | growth inhibition [2, 8] | growth inhibition ([2]; at 50.0 µM) | growth inhibition [3, 7] | growth inhibition [3, 8] | growth inhibition ([3]; at 50.0 µM) | growth inhibition [4, 7] | growth inhibition [4, 8] | growth inhibition ([4]; at 50.0 µM) | growth inhibition [5, 7] | growth inhibition [5, 8] | growth inhibition ([5]; at 50.0 µM) | growth inhibition [6, 7] | growth inhibition [6, 8] | growth inhibition ([6]; at 50.0 µM) |
| --- | --- | --- | --- | --- | --- | --- | --- | --- | --- | --- | --- | --- | --- | --- | --- | --- | --- | --- |
| CN(C)c1ccc(-c2c(C#N)c(S)n(NS(=O)(=O)c3ccccc3)c(=O)c2C#N)cc1 | 94% (active) | 96% (active) | 35.4% | 31% | 95% (active) | 75.3% (active) | 38% | 95% (active) | 61.2% | 50% | 69% | 31.8% | 45% | 93% (active) | 58.1% | 91% (active) | 94% (active) | 60.7% |
| O=C(O)/C(Cl)=C(/Cl)C(=O)Nc1cccc(Cl)c1 | 45% | 98% (active) | 90.9% (active) | 50% | 100% (active) | 86.2% (active) | 42% | 100% (active) | 88.6% (active) | 32% | 99% (active) | 89.1% (active) | 63% | 99% (active) | 89.9% (active) | 50% | 99% (active) | 92.4% (active) |
| COc1cc(O)c2c(c1)C(=O)C1=C(C2=O)[C@@H](C)OC(C)[C@H]1O (some centres not stated) | 8% | 96% (active) | 53.4% | 2% | 94% (active) | 6.2% | 8% | 97% (active) | -4.5% | 1% | 95% (active) | -22.4% | 21% | 97% (active) | -2.75% | 8% | 97% (active) | -6.25% |
| C#Cc1cccc(N2C(=O)CCC2=O)c1 | 36% | 44% | 91.7% (active) | 48% | 43% | 93.6% (active) | 99% (active) | 99% (active) | 94.1% (active) | 97% (active) | 99% (active) | 91.2% (active) | 100% (active) | 97% (active) | 92.3% (active) | 42% | 40% | 91.8% (active) |
| CC(C)SC(=S)S(=O)(=O)c1ccc(Cl)cc1 | 5% | 69% | 99.4% (active) | 0% | 64% | 99.8% (active) | 18% | 74% (active) | 99.7% (active) | -6% | 63% | 78.2% (active) | 11% | 83% (active) | 99.7% (active) | 8% | 76% (active) | 99.7% (active) |
| S=c1c2cn[nH]c2nc2scc(-c3ccc(Cl)cc3)n12 | 1% | 98% (active) | 45.4% | -29% | 97% (active) | 49.7% | -27% | 98% (active) | 65.9% | 24% | 98% (active) | 33.9% | -4% | 97% (active) | 49% | 11% | 97% (active) | 30.6% |
| N#Cc1c2c(c(N=[N+]=[N-])n3c1nc1ccccc13)CCCC2 | 47% | 95% (active) | 87.2% (active) | 36% | 98% (active) | 92.3% (active) | 45% | 99% (active) | 91.5% (active) | 28% | 97% (active) | 90% (active) | 43% | 95% (active) | 90.9% (active) | 50% | 98% (active) | 89.7% (active) |
| O=C(O)c1ccc([N+](=O)[O-])o1 | 6% | 32% | 61% | 1% | 16% | 25.1% | 4% | 27% | 70.8% (active) | 3% | 11% | 17.6% | -3% | 10% | 38.3% | 6% | 41% | 71.5% (active) |
| c1ccc(-c2c[nH]c(-c3ccccc3)c2-c2ccccc2)cc1 | 1% | 90% (active) | 95.2% (active) | -13% | 93% (active) | 95.1% (active) | -15% | 94% (active) | 93.3% (active) | -4% | 80% (active) | 95% (active) | 7% | 92% (active) | 83.4% (active) | 18% | 94% (active) | 96.8% (active) |
